Parameters in all cases: species or system human, MV4-11 + K-562 + COLO205 + SK-N-BE2 + OVCAR-8
One test has as its system AURKA. The note with it: read-out: apparent Kd; compound concentrations: 100 nM and 1000 nM (sheet 'Samples'), CATDS: 7.2357375689978506E-2; n = 1.
Another test deals with AURKB. The note with it: read-out: apparent Kd; compound concentrations: 100 nM and 1000 nM (sheet 'Samples'), CATDS: 8.33802174361232E-2; n = 1.
The subject of a further test is BTK. The note with it: read-out: apparent Kd; compound concentrations: 100 nM and 1000 nM (sheet 'Samples'), CATDS: 2.7906188232160099E-2; n = 1.
The subject of the next test is CDK6. The note with it: read-out: apparent Kd, n = 1.
The test system of another test is DDR1. The note with it: read-out: apparent Kd; compound concentrations: 100 nM and 1000 nM (sheet 'Samples'), CATDS: 3.3765649508464002E-2; n = 1.
A further test concerns DDR2. The note with it: read-out: apparent Kd; compound concentrations: 100 nM and 1000 nM (sheet 'Samples'), CATDS: 2.4811754642975199E-2; n = 1.
A further test concerns EPHA1. The note with it: read-out: apparent Kd; compound concentrations: 100 nM and 1000 nM (sheet 'Samples'), CATDS: 5.8966427250755599E-2; n = 1.
The test system of a further test is EPHA2. The note with it: read-out: apparent Kd; compound concentrations: 100 nM and 1000 nM (sheet 'Samples'), CATDS: 2.87381973097037E-2; n = 1.
A further test deals with EPHA5. The note with it: read-out: apparent Kd; compound concentrations: 100 nM and 1000 nM (sheet 'Samples'), CATDS: 2.6468271871748401E-2; n = 1.
For a further test, the system named is EPHA7. The note with it: read-out: apparent Kd; compound concentrations: 100 nM and 1000 nM (sheet 'Samples'), CATDS: 2.4521911619802599E-2; n = 1.
For a further test, the system named is EPHB1. The note with it: read-out: apparent Kd; compound concentrations: 100 nM and 1000 nM (sheet 'Samples'), CATDS: 4.12835328689228E-2; n = 1.
The next test has as its system EPHB3. The note with it: read-out: apparent Kd; compound concentrations: 100 nM and 1000 nM (sheet 'Samples'), CATDS: 2.2990547954998001E-2; n = 1.
In another test the test system is EPHB4. The note with it: read-out: apparent Kd; compound concentrations: 100 nM and 1000 nM (sheet 'Samples'), CATDS: 2.6241533264211699E-2; n = 1.
The next test has as its system EPHB6. The note with it: read-out: apparent Kd; compound concentrations: 100 nM and 1000 nM (sheet 'Samples'), CATDS: 2.2781408813982901E-2; n = 1.
The subject of a further test is FGFR1. The note with it: read-out: apparent Kd; compound concentrations: 100 nM and 1000 nM (sheet 'Samples'), CATDS: 3.1616918928168397E-2; n = 1.
The subject of the next test is FLT4. The note with it: read-out: apparent Kd; compound concentrations: 100 nM and 1000 nM (sheet 'Samples'), CATDS: 7.7146870041813295E-2; n = 1.
A further test relates to GSK3A. The note with it: read-out: apparent Kd, n = 1.
The subject of another test is GSK3B. The note with it: read-out: apparent Kd, n = 1.
The next test concerns IRAK1. The note with it: read-out: apparent Kd; compound concentrations: 100 nM and 1000 nM (sheet 'Samples'), CATDS: 2.4333511791148201E-2; n = 1.
The next test concerns MAP3K5. The note with it: read-out: apparent Kd; compound concentrations: 100 nM and 1000 nM (sheet 'Samples'), CATDS: 2.5132787541446201E-2; n = 1.
Another test has as its system MAP3K6. The note with it: read-out: apparent Kd; compound concentrations: 100 nM and 1000 nM (sheet 'Samples'), CATDS: 2.24428147169137E-2; n = 1.
The subject of another test is PAK4. The note with it: read-out: apparent Kd; compound concentrations: 100 nM and 1000 nM (sheet 'Samples'), CATDS: 2.7893369435470699E-2; n = 1.
The test system of the next test is PDGFRB. The note with it: read-out: apparent Kd; compound concentrations: 100 nM and 1000 nM (sheet 'Samples'), CATDS: 2.3035756841704998E-2; n = 1.
A further test has as its system PLK4. The note with it: read-out: apparent Kd; compound concentrations: 100 nM and 1000 nM (sheet 'Samples'), CATDS: 9.4443768096787298E-2; n = 1.
A further test concerns PTK2. The note with it: read-out: apparent Kd; compound concentrations: 100 nM and 1000 nM (sheet 'Samples'), CATDS: 0.104516847999243; n = 1.
Another test has as its system RET. The note with it: read-out: apparent Kd; compound concentrations: 100 nM and 1000 nM (sheet 'Samples'), CATDS: 0.104878429822753; n = 1.
The subject of the next test is SLK. The note with it: read-out: apparent Kd; compound concentrations: 100 nM and 1000 nM (sheet 'Samples'), CATDS: 2.57372154872102E-2; n = 1.
Another test has as its system STK10. The note with it: read-out: apparent Kd; compound concentrations: 100 nM and 1000 nM (sheet 'Samples'), CATDS: 4.1679333810588297E-2; n = 1.
In another test the test system is TEC. The note with it: read-out: apparent Kd; compound concentrations: 100 nM and 1000 nM (sheet 'Samples'), CATDS: 3.46380925591862E-2; n = 1.
A further test relates to TGFBR1. The note with it: read-out: apparent Kd; compound concentrations: 100 nM and 1000 nM (sheet 'Samples'), CATDS: 3.4751131583425202E-2; n = 1.
The next test concerns TNK1. The note with it: read-out: apparent Kd; compound concentrations: 100 nM and 1000 nM (sheet 'Samples'), CATDS: 3.18258683294073E-2; n = 1.
In a further test the test system is AKT3. The note with it: read-out: apparent Kd; compound concentrations:100 nM and 1000 nM (sheet 'Samples'); n = 1.
A further test has as its system DCTPP1. The note with it: read-out: apparent Kd; compound concentrations:100 nM and 1000 nM (sheet 'Samples'); n = 1.
A further test concerns NQO1. The note with it: read-out: apparent Kd; compound concentrations:100 nM and 1000 nM (sheet 'Samples'); n = 1.
Another test concerns PRKAG1. The note with it: read-out: apparent Kd; compound concentrations:100 nM and 1000 nM (sheet 'Samples'); n = 1.
Another test relates to CDK16. The note with it: read-out: apparent Kd; compound concentrations:100 nM and 1000 nM (sheet 'Samples'); n = 1.
A further test concerns CDK17. The note with it: read-out: apparent Kd; compound concentrations:100 nM and 1000 nM (sheet 'Samples'); n = 1.
A further test deals with CDK9. The note with it: read-out: apparent Kd; compound concentrations:100 nM and 1000 nM (sheet 'Samples'); n = 1.
A further test deals with CDKL5. The note with it: read-out: apparent Kd; compound concentrations:100 nM and 1000 nM (sheet 'Samples'); n = 1.
Another test deals with ICK. The note with it: read-out: apparent Kd; compound concentrations:100 nM and 1000 nM (sheet 'Samples'); n = 1.
A further test has as its system PIM2. The note with it: read-out: apparent Kd; compound concentrations:100 nM and 1000 nM (sheet 'Samples'); n = 1.
The next test relates to RIOK2. The note with it: read-out: apparent Kd; compound concentrations:100 nM and 1000 nM (sheet 'Samples'); n = 1.
[1] abbreviates: compound concentrations:100 nM and 1000 nM (sheet 'Samples').

Read-outs that look alike come from different tables or passages of the source.

For `CC(=O)Nc1ccc2c(c1)C(c1ccccc1Cl)=Nc1c(n[nH]c1C)N2` [RO0281752-000], the potency estimated from few doses was 151 nM in the test on AURKA; 121 nM in the test on AURKB; 1080 nM with BTK; 1320 nM in the test with CDK6 (compound concentrations: 100 nM and 1000 nM (sheet 'Samples'), CATDS: 2.6039683989772199E-2); 658 nM in the test with DDR1; 1540 nM with DDR2. Further, the potency estimated from few doses with EPHA1 was 213 nM; with EPHA2, 992 nM; in the test on EPHA5, 1260 nM; in the test on EPHA7, 1600 nM; with EPHB1, 421 nM; in the test with EPHB3, 2020 nM. Besides, the potency estimated from few doses in the test on EPHB4 was 1290 nM; in the test on EPHB6 it was 2090 nM; in the test with FGFR1, 772 nM; in the test on FLT4 it was 136 nM; with GSK3A (compound concentrations: 100 nM and 1000 nM (sheet 'Samples'), CATDS: 2.5407151234935001E-2), 1430 nM; with GSK3B (compound concentrations: 100 nM and 1000 nM (sheet 'Samples'), CATDS: 2.45501369034281E-2), 1600 nM. In addition, the potency estimated from few doses is 1650 nM with IRAK1; 1480 nM with MAP3K5; 2220 nM in the test with MAP3K6; 1080 nM with PAK4; 2000 nM in the test on PDGFRB; 100 nM in the test on PLK4. For the same compound, the potency estimated from few doses in the test on PTK2 is 86.4 nM; in the test on RET it was 86 nM; in the test with SLK, 1370 nM; in the test on STK10, 413 nM; in the test on TEC, 620 nM; in the test on TGFBR1 it was 615 nM. For the same compound, the potency estimated from few doses in the test with TNK1 is 760 nM.

For the compound `CC(C)NC(=O)N1CC[C@H](NC2=Nc3cc(F)ccc3N(CC(F)F)c3ccc(Cl)cc32)C1` [NVS-PAK1-1], the potency estimated from few doses in the test on AKT3 is 1760 nM; in the test on DCTPP1, 2220 nM; in the test on NQO1, 1340 nM; with PRKAG1, 1740 nM.

Turning to `CN1CCC(C(=O)Nc2n[nH]c3nc(-c4ccc(O)cc4)c(Br)cc23)CC1` [SB-732881], the potency estimated from few doses in the test on AKT3 is 1640 nM; in the test with CDK16 it was 565 nM; in the test with CDK17, 914 nM; in the test on CDK6 (setting [1]) it was 1480 nM; in the test with CDK9, 400 nM; in the test with CDKL5, 852 nM. The potency estimated from few doses was 3.34 nM in the test with GSK3A (setting [1]); 10.4 nM in the test with GSK3B (setting [1]); 1230 nM in the test with ICK; 1660 nM in the test with PIM2; 2210 nM with RIOK2.
